Bioassay records from PubChem BioAssay.
VHR inh abs = DUSP3 (human) phosphatase inhibition; P51452; recombinant VHR phosphatase, pNPP absorbance; inhibition, % at 13.3 µM; 290,000 tested, 0.52% active; AID 1654; in the data active means inhibition above about 50%
Target sequence (P51452 whole entry, looked up): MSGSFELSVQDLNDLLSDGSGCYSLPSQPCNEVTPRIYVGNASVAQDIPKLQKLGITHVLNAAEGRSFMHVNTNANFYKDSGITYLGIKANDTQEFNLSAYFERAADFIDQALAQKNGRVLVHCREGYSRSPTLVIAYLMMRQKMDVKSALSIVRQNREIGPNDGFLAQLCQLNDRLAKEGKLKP
Mtb betalactam = beta-lactam sensitization of Mtb H37Rv; M. tuberculosis H37Rv growth with meropenem, percent inhibition; inhibition, % at 25 µM; 330,000 tested, 0.27% active; call rule not given here;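 further: growth measured after seven days incubation then overnight dye step; 0% = bacteria only wells and 100% = bacteria with antibiotic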
Mtb hypoxia rep = inhibitors of hypoxia-regulated fluorescent reporter in Mycobacterium tuberculosis | M. tuberculosis hypoxia-regulated fluorescent reporter, fluorescence | fluorescence inhibition, % (no concentration beside the values) | 300,000 tested, 0.1% active | AID 1159583; in the data active means fluorescence inhibition mostly above about 23%, no sharp cut-off; inactive means mostly below about 17%
FBA Mtb inh = inhibits M. tuberculosis FBA enzyme; P9WQA3; purified M. tuberculosis FBA, fluorescence read-out; inhibition, % at 1 µM; 360,000 tested, 2.3% active; AID 588726; in the data active means inhibition above about 27%;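 further: 0% = vehicle and 100% = reference inhibitor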
Target sequence (P9WQA3 whole entry, looked up): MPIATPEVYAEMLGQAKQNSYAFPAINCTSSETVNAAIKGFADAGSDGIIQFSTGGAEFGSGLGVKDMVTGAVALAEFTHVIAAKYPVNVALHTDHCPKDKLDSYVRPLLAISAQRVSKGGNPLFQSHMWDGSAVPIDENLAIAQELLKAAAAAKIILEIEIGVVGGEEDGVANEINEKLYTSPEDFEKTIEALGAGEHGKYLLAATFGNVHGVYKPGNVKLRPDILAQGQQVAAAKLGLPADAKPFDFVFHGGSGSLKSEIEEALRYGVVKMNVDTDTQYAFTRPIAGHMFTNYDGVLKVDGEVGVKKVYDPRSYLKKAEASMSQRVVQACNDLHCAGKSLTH
GDH-TPI inh = GDH-TPI coupled enzyme inhibition counter-screen. inhibition, % at 4.8 µM. AID 588335. 360,000 tested, 1.2% active. GDH-TPI coupled enzyme counterscreen, NADH absorbance; in the data active means inhibition above about 30%;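 further: 0% = DMSO wells and 100% = wells lacking the enzyme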
Starred values were filed as active, the others as inactive. In the library only some 3.6% were active in any assay of this set; here they are far more common.

What do the screens show for `O=C(NCc1ccc(F)cc1)c1cnc2sccn2c1=O`?
VHR inh abs: -9; Mtb betalactam: -5; Mtb hypoxia rep: 1; FBA Mtb inh: 9; GDH-TPI inh: 27

What do the screens show for `O=C(Nc1c[nH]c(=O)[nH]c1=O)c1cccc([N+](=O)[O-])c1`?
VHR inh abs: 56*; Mtb betalactam: 1; Mtb hypoxia rep: -4; FBA Mtb inh: 0; GDH-TPI inh: 16

Results for CC(C)C(=O)Nc1cc(-c2nc3ncccc3o2)ccc1Cl ?
VHR inh abs: 19; Mtb betalactam: 1; Mtb hypoxia rep: 16; FBA Mtb inh: 6; GDH-TPI inh: 6

What do the screens show for `COc1cc(N/C=C(\C(C)=O)c2ccccc2)cc(OC)c1`?
VHR inh abs: -9; Mtb betalactam: 45; FBA Mtb inh: -3; GDH-TPI inh: 44*

How did Cc1cc2nc(-c3ccc[nH]c3=O)n(Cc3ccc(F)cc3)c2cc1C do in these assays?
Mtb betalactam: 1; Mtb hypoxia rep: 3; FBA Mtb inh: 198*; GDH-TPI inh: 14

What do the screens show for `N#C/C(=N\Nc1ccc(Cl)cc1)C(=O)c1ccccc1`?
VHR inh abs: 3; Mtb betalactam: -3; FBA Mtb inh: -18; GDH-TPI inh: 31*

How did CNC(=O)N(O)C1N(/N=C/c2ccc(N(C)C)cc2)C(=S)SC1(C)C (stereo unspecified) do in these assays?
VHR inh abs: 0; Mtb betalactam: 0; FBA Mtb inh: -3; GDH-TPI inh: 18

How did Cc1ccc(C(O)c2ncc(-c3ccc4ccccc4c3)[nH]2)c(C)c1 (stereo unspecified) do in these assays?
FBA Mtb inh: 16; GDH-TPI inh: 4

What do the screens show for `O=C(COc1ccc2c3c(c(=O)oc2c1)CCC3)NCC(O)c1ccccc1` (stereo unspecified)?
VHR inh abs: -22; Mtb betalactam: 3; Mtb hypoxia rep: 7; FBA Mtb inh: 3; GDH-TPI inh: 2

How did CCOc1ccccc1N=Cc1c(O)c2ccccc2oc1=O do in these assays?
VHR inh abs: 6; Mtb betalactam: 8; Mtb hypoxia rep: 1; FBA Mtb inh: 3; GDH-TPI inh: -1

What do the screens show for `CCOC(=O)c1sc(=S)n(-c2ccccc2Cl)c1C`?
VHR inh abs: 17; Mtb betalactam: -4; Mtb hypoxia rep: -4; FBA Mtb inh: 3; GDH-TPI inh: 39*

How did CC(=O)Oc1ccccc1C(=O)Oc1ccc(C=Nn2cnnc2)cc1 do in these assays?
Mtb hypoxia rep: -5

What do the screens show for `NC(=O)c1cc(Cc2ccccc2)sc1NC(=O)c1ccco1`?
VHR inh abs: 16; Mtb betalactam: 52; Mtb hypoxia rep: 7; FBA Mtb inh: 3; GDH-TPI inh: 39*

What do the screens show for `O=C(Nc1ccc(C(=O)O)cc1)/C(=C\C=C\c1ccccc1)NC(=O)c1ccc(Br)cc1`?
VHR inh abs: 24; Mtb betalactam: 2; Mtb hypoxia rep: -23; FBA Mtb inh: -1; GDH-TPI inh: 31*

How did CCCCN1C(=S)NCC1Cc1ccccc1 (stereo unspecified) do in these assays?
Mtb hypoxia rep: 14

Results for COc1ccc(C=NNC(=O)C(=O)NCc2cccnc2)cc1OC ?
Mtb hypoxia rep: 13

Results for c1ccc2c(c1)oc1c(NCCCn3ccnc3)ncnc12 ?
VHR inh abs: 55*; Mtb betalactam: -3; Mtb hypoxia rep: 5; FBA Mtb inh: 5; GDH-TPI inh: 0

Results for CCOc1ccc(NC(=O)c2ccc3[nH]c(=O)c(=O)[nH]c3c2)cc1 ?
VHR inh abs: 20; Mtb betalactam: 3; Mtb hypoxia rep: 2; FBA Mtb inh: 3; GDH-TPI inh: 32*

Results for COc1ccc(C=NNC(=O)c2cccnc2)cc1CN1CCc2ccccc2C1 ?
Mtb hypoxia rep: 6

Results for CN(C)c1ccc(/C=N\Nc2ccccn2)cc1 ?
VHR inh abs: 1; Mtb betalactam: -4; FBA Mtb inh: 2; GDH-TPI inh: 76*

How did CCc1ccc(S(=O)(=O)ON2C(=O)c3ccccc3C2=O)cc1 do in these assays?
VHR inh abs: 17; Mtb hypoxia rep: -2; FBA Mtb inh: 30*; GDH-TPI inh: 14

Results for COc1ccc2nc(C)cc(SCC(=O)NN=Cc3ccccc3)c2c1 ?
Mtb hypoxia rep: 15

How did CC(C)(C)C(=O)Oc1ccc2cc(-c3ccc4ccccc4n3)c(=O)oc2c1 do in these assays?
VHR inh abs: 26; Mtb betalactam: 14; Mtb hypoxia rep: 2; FBA Mtb inh: 8; GDH-TPI inh: -1

What do the screens show for `COc1ccccc1Oc1c(C)oc2c(CN3CCN(CCO)CC3)c(O)ccc2c1=O`?
VHR inh abs: 21; Mtb betalactam: -19; Mtb hypoxia rep: 5

Results for O=c1[nH]c(/C=C/c2ccc3c(c2)OCO3)c([N+](=O)[O-])c(=O)[nH]1 ?
VHR inh abs: 32; Mtb betalactam: -5; Mtb hypoxia rep: 10

What do the screens show for `COc1ccc(C(C[N+](=O)[O-])c2c(-c3ccccc3)cc3ccccn23)cc1OC` (stereo unspecified)?
VHR inh abs: 11; Mtb betalactam: -1; Mtb hypoxia rep: 15; FBA Mtb inh: 1; GDH-TPI inh: 12

Results for O=c1nc(/C=C/c2ccc(O)c(O)c2)oc2ccccc12 ?
VHR inh abs: -18; Mtb hypoxia rep: -1; FBA Mtb inh: -13; GDH-TPI inh: 44*

How did Nc1ccc(C(=O)N/N=C2\CCCc3c2[nH]c2ccccc32)cc1 do in these assays?
VHR inh abs: 23; Mtb betalactam: -3; FBA Mtb inh: 12; GDH-TPI inh: 62*

How did CC1CN(C(C)CO)C(=O)c2cccc(NS(=O)(=O)c3cccs3)c2OC1CN(C)Cc1ccncc1 (stereo unspecified) do in these assays?
Mtb hypoxia rep: 5

How did O=C(COc1ccccc1)Nc1ncn[nH]1 do in these assays?
VHR inh abs: -12; Mtb betalactam: 0; Mtb hypoxia rep: -2; FBA Mtb inh: 4; GDH-TPI inh: 5

How did CC(=O)c1ccc(N2CCN(C(=O)C3CCCN(c4ncnc5c4nc4n5CCCCC4)C3)CC2)cc1 (stereo unspecified) do in these assays?
VHR inh abs: -7; Mtb betalactam: 1; Mtb hypoxia rep: 5; FBA Mtb inh: 3; GDH-TPI inh: 31*

Results for O=c1cc(CN2CCN(S(=O)(=O)c3cccc(Cl)c3)CC2)c2ccc(O)cc2o1 ?
Mtb betalactam: -3; Mtb hypoxia rep: -1; FBA Mtb inh: 118*; GDH-TPI inh: 1
